# In article PMC4081100, “A DNA-binding-site landscape and regulatory network analysis for NAC transcription factors in Arabidopsis thaliana”:
# Key:
# Experiment in all cases: universal protein binding microarray (PBM); transcription factors of Arabidopsis thaliana; high values mean tight binding
# GST-ATAF1 NAC domain = biological target: T1, GST-ATAF1 NAC domain (Arabidopsis thaliana, UniProt Q39013 7-158); conditions: protein: recombinant; tags: GST; chain copies: 2; dsDNA, one strand shown
# T1 sequence: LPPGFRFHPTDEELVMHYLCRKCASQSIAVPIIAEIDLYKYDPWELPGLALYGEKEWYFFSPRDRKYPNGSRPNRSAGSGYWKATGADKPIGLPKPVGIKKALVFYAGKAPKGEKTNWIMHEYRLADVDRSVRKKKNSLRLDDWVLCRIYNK
# Procedure, shortened: (§1)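 GST-tagged proteins (NAC-domain, full-length or DNA-binding-domain) were induced in cells, with zinc acetate supplied for zinc-finger proteins, then purified on glutathione–Sepharose 4B. Each was tested in duplicate at 200 to 500 nM final on custom all-10-mer Agilent 4 × 180K arrays rendered double-stranded by primer extension. The binding value is the normalised enrichment score (E-score) across gapped and ungapped 8-mers.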
# [1] = biological target: T2, GST-ANAC092(1-285) full length (Arabidopsis thaliana, UniProt Q9FKA0 1-285); conditions: protein: recombinant; tags: GST; chain copies: 2; dsDNA, one strand shown
# T2 sequence: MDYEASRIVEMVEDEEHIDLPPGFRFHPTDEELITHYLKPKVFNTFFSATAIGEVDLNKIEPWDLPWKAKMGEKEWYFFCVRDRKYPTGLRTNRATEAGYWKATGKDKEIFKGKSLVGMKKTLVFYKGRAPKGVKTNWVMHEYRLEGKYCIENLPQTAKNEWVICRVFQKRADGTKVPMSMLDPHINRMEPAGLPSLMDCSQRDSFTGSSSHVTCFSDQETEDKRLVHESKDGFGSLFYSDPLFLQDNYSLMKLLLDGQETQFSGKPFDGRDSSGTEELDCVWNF
# Procedure, shortened: as §1
# GST-NAP(1-166) = biological target: T3, GST-NAP(1-166) (Arabidopsis thaliana, UniProt O49255 1-166); conditions: protein: recombinant; tags: GST; chain copies: 2; dsDNA, one strand shown
# T3 sequence: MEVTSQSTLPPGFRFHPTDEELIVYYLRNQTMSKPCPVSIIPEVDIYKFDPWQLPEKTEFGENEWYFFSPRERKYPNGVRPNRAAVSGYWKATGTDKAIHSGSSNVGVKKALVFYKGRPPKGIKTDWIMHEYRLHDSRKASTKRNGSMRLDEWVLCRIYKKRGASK
# Procedure, shortened: as §1
# GST-NST2(1-184) = biological target: T4, GST-NST2(1-184) (Arabidopsis thaliana, UniProt Q9M274 1-184); conditions: protein: recombinant; tags: GST; chain copies: 2; dsDNA, one strand shown
# T4 sequence: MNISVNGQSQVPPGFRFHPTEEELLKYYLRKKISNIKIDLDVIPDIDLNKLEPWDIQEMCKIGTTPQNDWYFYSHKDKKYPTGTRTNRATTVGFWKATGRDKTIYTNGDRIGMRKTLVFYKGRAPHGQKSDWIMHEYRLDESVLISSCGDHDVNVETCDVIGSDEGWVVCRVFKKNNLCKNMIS
# Procedure, shortened: as §1
# GST-SND1(1-203) = biological target: T5, GST-SND1(1-203) (Arabidopsis thaliana, UniProt Q9LPI7 1-203); conditions: protein: recombinant; tags: GST; chain copies: 2; dsDNA, one strand shown
# T5 sequence: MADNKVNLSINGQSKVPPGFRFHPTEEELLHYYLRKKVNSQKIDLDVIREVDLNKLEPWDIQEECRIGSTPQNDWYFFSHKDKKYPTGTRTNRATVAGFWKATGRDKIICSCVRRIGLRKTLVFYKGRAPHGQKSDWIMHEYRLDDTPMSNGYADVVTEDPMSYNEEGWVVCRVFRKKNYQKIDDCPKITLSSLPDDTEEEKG
# Procedure, shortened: as §1
# GST-VND3 NAC domain = biological target: T6, GST-VND3 NAC domain (Arabidopsis thaliana, UniProt Q9FH59 12-162); conditions: protein: recombinant; tags: GST; chain copies: 2; dsDNA, one strand shown
# T6 sequence: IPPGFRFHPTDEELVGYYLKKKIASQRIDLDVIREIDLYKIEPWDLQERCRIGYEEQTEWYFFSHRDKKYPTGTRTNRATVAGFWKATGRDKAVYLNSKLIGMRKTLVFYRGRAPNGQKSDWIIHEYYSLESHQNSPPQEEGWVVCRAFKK
# Procedure, shortened: as §1
# GST-VND7 NAC domain = biological target: T7, GST-VND7 NAC domain (Arabidopsis thaliana, UniProt Q9C8W9 9-158); conditions: protein: recombinant; tags: GST; chain copies: 2; dsDNA, one strand shown
# T7 sequence: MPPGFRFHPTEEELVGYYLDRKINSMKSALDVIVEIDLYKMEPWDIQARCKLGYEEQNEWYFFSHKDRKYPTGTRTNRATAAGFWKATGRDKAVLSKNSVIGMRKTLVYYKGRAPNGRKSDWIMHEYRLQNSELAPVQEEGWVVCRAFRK
# Procedure, shortened: as §1
# GST-WRKY1(266-371) = GST-WRKY1(266-371) (Arabidopsis thaliana, UniProt Q9SI37 266-371); conditions: protein: recombinant; tags: GST; dsDNA, one strand shown
# Procedure, shortened: as §1
# GST-ANAC092(1-176) = biological target: T8, GST-ANAC092(1-176) (Arabidopsis thaliana, UniProt Q9FKA0 1-176); conditions: protein: recombinant; tags: GST; chain copies: 2; dsDNA, one strand shown
# T8 sequence: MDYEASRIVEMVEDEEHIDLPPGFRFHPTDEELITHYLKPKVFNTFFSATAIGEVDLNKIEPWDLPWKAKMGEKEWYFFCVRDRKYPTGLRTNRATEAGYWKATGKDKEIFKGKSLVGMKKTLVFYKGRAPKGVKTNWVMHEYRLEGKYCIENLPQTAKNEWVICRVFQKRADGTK
# Procedure, shortened: as §1
# GST-NTL6(1-168) = GST-NTL6(1-168) (Arabidopsis thaliana, UniProt Q9SCK6 1-168); conditions: protein: recombinant; tags: GST; chain copies: 2; dsDNA, one strand shown
# Procedure, shortened: as §1
# GST-ANAC019 NAC domain = biological target: T9, GST-ANAC019 NAC domain (Arabidopsis thaliana, UniProt Q9C932 14-162); conditions: protein: recombinant; tags: GST; chain copies: 2; dsDNA, one strand shown
# T9 sequence: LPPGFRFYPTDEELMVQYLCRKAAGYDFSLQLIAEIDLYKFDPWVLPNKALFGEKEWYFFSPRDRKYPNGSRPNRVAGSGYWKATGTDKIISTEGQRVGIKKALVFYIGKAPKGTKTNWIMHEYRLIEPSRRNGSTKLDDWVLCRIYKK
# Procedure, shortened: as §1
# GST-ANAC055(1-171) = biological target: T10, GST-ANAC055(1-171) (Arabidopsis thaliana, UniProt Q9LDY8 1-171); conditions: protein: recombinant; tags: GST; chain copies: 2; dsDNA, one strand shown
# T10 sequence: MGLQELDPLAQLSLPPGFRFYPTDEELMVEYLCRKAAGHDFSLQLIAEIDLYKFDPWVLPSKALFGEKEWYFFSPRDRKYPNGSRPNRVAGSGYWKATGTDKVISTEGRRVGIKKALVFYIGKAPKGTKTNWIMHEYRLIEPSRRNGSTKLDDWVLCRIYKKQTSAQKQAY
# Procedure, shortened: as §1
# GST-NTL8 NAC domain = biological target: T11, GST-NTL8 NAC domain (Arabidopsis thaliana, UniProt Q9XIN7 14-156); conditions: protein: recombinant; tags: GST; chain copies: 2; dsDNA, one strand shown
# T11 sequence: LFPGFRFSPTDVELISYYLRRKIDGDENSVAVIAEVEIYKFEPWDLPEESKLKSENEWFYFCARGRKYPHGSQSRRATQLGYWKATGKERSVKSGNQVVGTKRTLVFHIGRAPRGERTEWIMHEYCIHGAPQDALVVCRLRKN
# Procedure, shortened: as §1
# Sequence of GST-NTL6(1-168) (Q9SCK6 1-168): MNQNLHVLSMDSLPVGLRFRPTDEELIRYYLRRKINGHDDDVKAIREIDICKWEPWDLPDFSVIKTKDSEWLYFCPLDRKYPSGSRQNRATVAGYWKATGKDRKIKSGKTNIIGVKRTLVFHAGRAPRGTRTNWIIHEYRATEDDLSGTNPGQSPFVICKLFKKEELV
# Sequence of GST-WRKY1(266-371) (Q9SI37 266-371): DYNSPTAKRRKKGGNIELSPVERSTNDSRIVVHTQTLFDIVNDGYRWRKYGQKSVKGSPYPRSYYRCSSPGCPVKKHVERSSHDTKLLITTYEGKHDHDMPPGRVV
Sequence,binding signal (GST-ATAF1 NAC domain) [E-score],binding signal [1] [E-score],binding signal (GST-NAP(1-166)) [E-score],binding signal (GST-NST2(1-184)) [E-score],binding signal (GST-SND1(1-203)) [E-score],binding signal (GST-VND3 NAC domain) [E-score],binding signal (GST-VND7 NAC domain) [E-score],binding signal (GST-WRKY1(266-371)) [E-score],binding signal (GST-ANAC092(1-176)) [E-score],binding signal (GST-NTL6(1-168)) [E-score],binding signal (GST-ANAC019 NAC domain) [E-score],binding signal (GST-ANAC055(1-171)) [E-score],binding signal (GST-NTL8 NAC domain) [E-score]
AAAGTCAT,0.14,0.119,0.0502,0.0576,0.162,0.0602,0.121,0.428,,,,,
ACACGATA,0.267,0.417,0.183,0.27,0.266,0.273,0.248,,0.38,0.127,0.324,0.261,
GCACGTCA,0.317,0.465,0.341,0.229,0.29,0.368,0.38,0.195,0.449,,0.421,0.341,
AGTCAAAA,0.234,0.0672,,,0.111,0.104,0.0632,0.47,0.157,,0.0721,,
CAACACGC,0.172,0.436,0.252,0.229,0.259,0.162,0.218,0.125,0.418,,0.304,0.227,0.0505
ACGTATCT,0.334,0.306,0.393,0.189,0.14,0.393,0.313,,0.189,0.0824,0.425,0.38,
CAAAGTCA,,0.0505,,,0.0515,0.0817,0.0536,0.454,,,,0.0622,
AGACACGC,0.165,0.42,0.0846,0.107,0.215,0.0792,0.165,0.084,0.364,,0.0909,0.0867,0.0629
AGTTTGAC,0.122,,,,0.069,0.0521,0.095,0.48,,0.0778,0.068,0.118,
GACGTCAA,0.0728,0.19,0.122,0.0988,0.139,0.126,0.0526,0.436,0.16,,,0.0759,
GATTGACC,,0.14,,,0.0705,0.138,0.059,0.479,0.141,,,0.0576,
TAAGTCAA,0.208,0.158,,0.172,0.175,0.0988,0.145,0.483,,0.268,,0.121,
ACACGCTA,0.116,0.49,0.194,0.4,0.438,0.079,0.104,,0.484,0.0935,0.16,0.193,
ATGTCAAC,0.127,,0.106,0.0828,0.0631,0.089,0.124,0.443,,0.0563,,0.133,
ACGCAATA,0.166,0.447,0.301,0.288,0.419,0.312,0.288,0.0639,0.444,,0.233,0.212,0.0551
ACGGAAGC,0.289,0.298,0.236,0.257,0.209,0.385,0.266,,0.299,0.0877,0.436,0.374,
